Most compounds without a hit are left out; they make up all but 0.9% or so of the library.
HIV TAR-Tat = HIV-1 TAR-Tat binding disruption. HIV-1 TAR RNA, Tat peptide displacement FRET; hits give high values. z-score (test concentration not listed). actives 0.6% (n = 100,000). AID 1259389; active = z-score of 3 or more in at least 2 runs
CDC25B-CDK2 inh = human CDC25B-CDK2/CyclinA binding inhibition. P30305+P24941. HTRF CDC25B-CDK2/CyclinA binding, anti-His/anti-Flag; hits give high values. z-score (test concentration not listed). actives 0.72% (n = 94,000). AID 1259370; in the data active = z-score above about 3.2
Numbers stand for hits; 0 = inactive; - = not tested or not shown.

SMILES	HIV TAR-Tat	CDC25B-CDK2 inh
C=CCOc1ccc(C2CC(=O)Nc3c2c(C)nn3-c2nncc(-c3ccc(C)cc3)n2)cc1 (centres undefined)	0	0
Cc1ccccc1N1CSC2=C(C#N)C(c3ccccc3)CC(=O)N2C1 (centres undefined)	0	5.4
Cc1cccc(N2CSC3=C(C#N)C(c4ccc(C)o4)CC(=O)N3C2)c1 (centres undefined)	0	0
Cc1ccc2[nH]c(=O)c(CN(C(C)C)S(=O)(=O)c3ccccc3)cc2c1	19	0
O=C1c2ccccc2C(=O)c2c(NCCc3ccc(O)cc3)ccc(NCCc3ccc(O)cc3)c21	-	0
c1ccc(-n2nnnc2Oc2cccc(CNCc3cccnc3)c2)cc1	21	-
O=C(Cn1cc(SCc2cccc(Cl)c2)c2ccccc21)N1CCCC1	0	-
O=C1CC(C(=O)Nc2ccc(F)c(Cl)c2)N=C(Nc2ccccc2)N1 (centres undefined)	0	-
COc1ccccc1-c1nnc(SCC#CCO)o1	0	0
Cc1nc(NC2=NCN(Cc3ccco3)CN2)nc2ccccc12	0	0
COc1ccc(C2Oc3ccccc3C3CC(c4ccccc4O)=NN32)cc1OC (centres undefined)	0	0
CCOC(=O)N1CCc2c(sc3c2C(=O)NC(c2ccc(O)c(OC)c2)N3)C1 (centres undefined)	0	0
CCOC(=O)CSc1nnc(-c2ccccc2)c(=O)[nH]1	0	0
N#Cc1c(SCC(=O)NCC2CCCO2)nc2c(c1-c1ccco1)CC/C2=C/c1ccco1 (centres undefined)	20	-
COc1ccc(Nc2nc(N)c3ccccc3n2)cc1	0	0
CCCCN(CC)CCNC(=O)c1nn(C)c2c1CS(=O)(=O)c1ccccc1-2	0	0
Cc1noc(NC(=O)Nc2c(-c3ccccc3Cl)noc2C)c1C	-	0
CCOc1ccc(Nc2ncnc3sc(C(=O)O)c(C)c23)cc1	4.66	-
Fc1ccccc1-c1nc(-c2ccccn2)no1	-	0
O=C(O)CCCc1nnc2n3nc(-c4ccccc4)nc3c3ccccc3n12	0	0
Cc1cccc2cc3c(nc12)N(S(=O)(=O)c1ccc2c(c1)OCCO2)CC3	0	0
O=C1CC(c2ccc(-c3ccccc3)cc2)c2cc3c(cc2N1)OCCO3 (centres undefined)	0	0
CC1CN(C(=O)Nc2ccc(Cl)cc2)c2ccccc2O1 (centres undefined)	3.9	-
CC1CC(C)CN(c2cc(NCC(=O)O)c3c4c(onc24)-c2ccccc2C3=O)C1 (centres undefined)	0	12.3
N#CC1=C2N=C(N)c3ccccc3N2C2=C(C(=O)CCC2)C1c1c(F)cccc1Cl (centres undefined)	0	9.3
SMILES	HIV TAR-Tat	CDC25B-CDK2 inh
O=C1c2ccccc2-c2onc3c(N4CCOCC4)cc(Nc4ccc(F)cc4)c1c23	0	12.7
COc1cc2nc(Nc3ccc(C)c(C)c3)nc(N)c2cc1OC	0	9.26
CCOc1ccc(N2C(=O)CC(NC3CCCCC3)C2=O)cc1 (centres undefined)	0	0
CCCn1cc(S(=O)(=O)c2ccc(OC)cc2)c(=O)c2cc(F)c(N3CCCC3)cc21	0	-
CCc1ccc(-n2nc(C)c3c(C(=O)O)cc(C)nc32)cc1	0	-
CC(C)(C)C1(O)C(=O)Nc2ccccc21 (centres undefined)	0	0
CCNc1cc(N2CCCC(C(=O)OCC)C2)c2noc3c2c1C(=O)c1ccccc1-3 (centres undefined)	0	0
COc1cccc(C2Nc3cccc4cccc(c34)N2)c1O	21.9	0
CCC(=O)N1c2ccc(C)cc2C(=C2SC(C(=O)OC)=C(C(=O)OC)S2)C(=S)C1(C)C	0	0
CCc1ccc(C2CC(=O)Nc3cc4c(cc32)OCCO4)cc1 (centres undefined)	0	4.41
CCCn1c2ccccc2c2nnc(SC(CC)C(=O)Nc3cc(C)on3)nc21 (centres undefined)	0	17
Cc1ccc(CNC(=O)CC(C)CC2=NS(=O)(=O)c3ccccc3N2)o1 (centres undefined)	0	-
Nc1cc2c(=O)c3cc(Cl)cc(Cl)c3[nH]c2c2c1C(=O)c1ccccc1C2=O	-	10
O=S(=O)(c1cccc2nsnc12)N1CCN(c2cc(-c3ccccc3)ncn2)CC1	0	-
Nc1ccc(O)c(-c2nc3ccc(N)cc3s2)c1	35.9	0
NC(=O)c1nc(Nc2ccccc2)sc1NC(=O)c1cc(-c2ccco2)nc2ccccc12	20.5	-
Cc1cc(C(=O)O)ccc1-n1c(C)ccc1C	-	0
Cc1nn(-c2ccc(-c3noc(C4CC4)n3)cc2)cc1C(=O)N1CCn2c1nc1ccccc12	0	-
CCC12CN3CC(CC)(CN(C1)C3c1cccc(OC)c1O)C2O (centres undefined)	0	0
Clc1ccc(OCCn2c(/C=C/c3ccco3)nc3ccccc32)cc1	0	0
Cc1c(C(=O)CC#N)sc2ccc(Cl)cc12	-	0
CCOC(=O)N1CCc2c(sc3c2C(=O)NC(c2ccccc2)N3)C1 (centres undefined)	0	0
